# Records with an inconclusive call do not appear. Values without a mark were called inactive. Active and inactive are the calls of the source. Calls follow the shape of the dose curve; as a rule, active = well fitted inhibition curve with a large enough effect; inconclusive = small, poorly fitted or top-dose-only effect; inactive = flat fitted curve, though single readings scatter.
# Tests used:
# HaCat [1] = experiment: Cytotoxic Profiling of Annotated Libraries Using Quantitative High-Throughput Screening (AID 1296008); conditions: Five cell lines viability, CellTiter-Glo ATP luminescence, 48-72 h; max response: hits give low values; also: potency is read from the fitted curve at half-maximal effect; as to max response: % is scaled to controls: 0 for no effect and ±100 for the full control effect
# How it was run: (§1)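 Cytotoxicity was measured as CellTiter-Glo ATP luminescence, read after 10 min at room temperature. Compound treatment of the cells lasted 48 or 72 hr at 37 degrees Celsius in a qHTS format.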
# KB-3-1 = experiment: as above; conditions: Five cell lines viability, CellTiter-Glo ATP luminescence, 48-72 h; max response: hits give low values
# How it was run: as §1
# NIH3T3 = experiment: as above; conditions: Five cell lines viability, CellTiter-Glo ATP luminescence, 48-72 h; max response: hits give low values
# How it was run: as §1
# HACAT [2] = experiment: qHTS assay to identify novel small-molecules to repurpose for Merkel cell carcinoma treatment (AID 1296009); conditions: MCC and control cell lines, CellTiter-Glo viability, 72 h; at 44.8 µM (top of the series) unless noted
# How it was run: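 72 hr, 37 degree celsius; NPC 8-pt / MIPE 11-pt dose response; compound pinned in DMSO; CellTiter-Glo, 10 min RT, luminescence; normalized to no-cell and DMSO controls.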
# Also: nearly all actives have a fitted effect of over 60% in size.
structure (smiles),measurement,setting,value
CCCCNc1ncc2c(-c3ccc(S(=O)(=O)N4CCOCC4)cc3)nn(C3CCC(O)CC3)c2n1 (stereo unspecified),Potency,HaCat [1],6.51 µM (active)
same,Potency,KB-3-1,11.6 µM (active)
same,Potency,NIH3T3,7.31 µM (active)
O=C(Nc1ncc([N+](=O)[O-])s1)c1ccccc1O,outcome,HaCat [1],inactive
same,Potency,KB-3-1,8.2 µM (active)
same,outcome,NIH3T3,inactive
same,outcome,HACAT [2],inactive
COc1cc(N2CCOCC2)ccc1NC(=O)c1csc(-c2cccnc2)n1,max response,HaCat [1],-49.6%
same,max response,KB-3-1,1.64%
same,Potency,NIH3T3,10.3 µM (active)
CC(CCC1(O)OC2CC3C4CC=C5C[C@@H](O[C@@H]6O[C@H](CO)[C@@H](O[C@@H]7O[C@@H](C)[C@H](O)[C@@H](O)[C@H]7O)[C@H](O)[C@H]6O[C@@H]6O[C@@H](C)[C@H](O)[C@@H](O)[C@H]6O)CC[C@]5(C)C4CC[C@]3(C)[C@@]2(O)[C@@H]1C)CO[C@@H]1O[C@H](CO)[C@@H](O)[C@H](O)[C@H]1O (stereo partly specified),outcome,HaCat [1],inactive
same,outcome,KB-3-1,inactive
same,max response,NIH3T3,4.51%
same,outcome,HACAT [2],inactive [at 9.27 µM]
O=C(Nc1cnc(Cl)nc1)c1ccc(F)c(F)c1,outcome,HaCat [1],inactive
same,max response,KB-3-1,3.36%
same,max response,NIH3T3,1.41%
same,outcome,HACAT [2],inactive
O=c1[nH]c([C@@H]2CCCN2)nc2c1oc1ccc(Cl)cc12,Potency,HaCat [1],1.46 µM (active)
same,max response,KB-3-1,-19.5%
same,max response,NIH3T3,-23.2%
c1cc(NC2CCNCC2)nc(-c2cnc3ccccn23)c1,Potency,HaCat [1],3.66 µM (active)
same,Potency,KB-3-1,3.26 µM (active)
same,Potency,NIH3T3,5.8 µM (active)
O=C(NCCCCCCCCNC(=O)C(Cl)Cl)C(Cl)Cl,max response,HaCat [1],-4.24%
same,max response,KB-3-1,-9.66%
same,max response,NIH3T3,-14.9%
C=C(C)C(=O)O[C@H]1/C(C=O)=C\CC/C(CO)=C/[C@H]2OC(=O)C(=C)[C@@H]2[C@@H]1OC,outcome,HaCat [1],inactive
same,max response,KB-3-1,9.81%
same,outcome,HACAT [2],inactive
CC(=O)OC1CCC2(C)C(CCC3(C)C2CC=C2C4C(C)C(C)CCC4(C)CCC23C)C1(C)C(=O)O (stereo unspecified),max response,HaCat [1],3.45%
same,max response,NIH3T3,-0.103%
COc1ccc(C2=NC(c3ccc(Cl)cc3)C(c3ccc(Cl)cc3)N2C(=O)N2CCNC(=O)C2)c(OC(C)C)c1 (stereo unspecified),outcome,HaCat [1],inactive
same,outcome,KB-3-1,inactive
same,outcome,HACAT [2],inactive
CS/C=C/C(=O)O[C@@H]1CCC2=CC(=O)C(=C(C)C)C[C@]2(C)[C@H]1C,max response,HaCat [1],-6.05%
same,max response,NIH3T3,-13.9%
CCOC(=O)N1CCC(CN(Cc2ccc(Cl)cc2)Cc2ccc([N+](=O)[O-])s2)C1 (stereo unspecified),max response,HaCat [1],-2.73%
same,max response,NIH3T3,-3.24%
CN(C)CCC(CSc1ccccc1)Nc1ccc(S(=O)(=O)NC(=O)c2ccc(N3CCN(Cc4ccccc4-c4ccc(Cl)cc4)CC3)cc2)cc1[N+](=O)[O-] (stereo unspecified),Potency,HaCat [1],23.1 µM (active)
same,max response,NIH3T3,-12.9%
